Screening results (PubChem)
Most compounds without a hit are left out; they make up all but 6.9% or so of the library.
MCF10A rerep: inducers of DNA re-replication in MCF 10A breast cells | MCF 10A DNA re-replication, Hoechst nuclear intensity, 48 h | Potency, µM (highest dose often 46.1 µM), without a hit: top-dose activity, positive = re-replication, actives largely listed as activators | 350,000 tested, 2.9% active | AID 624296; also: potency is read from the fitted curve at half-maximal effect; % of control where 0% means no effect; nearly all actives have a fitted effect of over 50% in size
Vif-A3G inh: Vif-A3G binding inhibition. HeLa A3G-eYFP + Vif (tagged APOBEC3G with the HIV-1 protein that degrades it), YFP fluorescence, overnight. Potency, µM (doses to about 46.1 µM), inactives show at the top dose activity, negative = active, hits mostly inhibitors. 410,000 tested, 0.076% active; also: potency is read from the fitted curve at half-maximal effect; % is scaled to controls: 0 for no effect and ±100 for the full control effect; nearly all actives have a fitted effect of over 60% in size
Target sequence (Q9HC16 whole entry, looked up): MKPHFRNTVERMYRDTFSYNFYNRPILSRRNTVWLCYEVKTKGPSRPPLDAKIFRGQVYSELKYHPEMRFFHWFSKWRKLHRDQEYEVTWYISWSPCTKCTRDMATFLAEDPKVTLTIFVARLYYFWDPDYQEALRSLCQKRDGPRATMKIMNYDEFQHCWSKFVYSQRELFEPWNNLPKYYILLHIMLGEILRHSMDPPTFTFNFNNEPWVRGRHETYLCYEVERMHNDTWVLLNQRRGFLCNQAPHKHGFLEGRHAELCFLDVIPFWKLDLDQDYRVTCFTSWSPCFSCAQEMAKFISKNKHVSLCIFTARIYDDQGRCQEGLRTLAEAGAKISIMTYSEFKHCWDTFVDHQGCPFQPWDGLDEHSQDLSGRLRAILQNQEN
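HeLa cells stably expressing Vif and C-terminally eYFP-tagged A3G, seeded overnight at 37 deg C, then exposed to compound by pintool overnight at 37 deg C. Rise in yellow fluorescence (Ex 488/Em 500-530, Acumen) marks blocked Vif-driven A3G degradation.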
Giardia killer: Giardia lamblia killing | Giardia lamblia trophozoite viability | activity change, % at 7.66 µM, hits read low | 340,000 tested, 0.15% active | AID 540267; in the data active = activity change below about -80%; inconclusive = between about -30% and that limit;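 also: parasites exposed to compound for two days anaerobically before the ATP read; % is scaled to controls: 0 for no effect and ±100 for the full control effect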
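Trophozoite viability was measured as ATP-dependent luminescence, read 15-30 min after reagent addition. Before that, parasites at 100 cells/well were exposed to compounds for 48 h, anaerobically, at 37 deg C.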
SW480 rereplic: inducers of DNA re-replication in SW480 colon cancer cells | Potency, µM (titrated, usually from 46.1 µM), without a hit: at the top dose re-replication activation, actives largely listed as activators | SW480 DNA re-replication, Hoechst DNA content imaging, 48 h | 340,000 tested, 1.8% active | AID 624297; also: potency is read from the fitted curve at half-maximal effect; % of control where 0% means no effect; nearly all actives have a fitted effect of over 55% in size
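Cells (250 per well) received 23 nL compound or DMSO by pin tool and were kept 48 hr at 37 C, 5% CO2. Nuclei were then stained with Hoechst for 40 min and scanned for DNA content.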
Vif-A3F inh: Vif-A3F binding inhibition; Potency, µM (top dose mostly 46.1 µM), inactives show at the highest dose activity, negative = active; HeLa A3F-eYFP + Vif (tagged APOBEC3F with the HIV-1 protein that degrades it), YFP fluorescence increase; AID 602313; 390,000 tested, 0.2% active; also: potency is read from the fitted curve at half-maximal effect; % of control where 0% means no effect; nearly all actives have a fitted effect of over 65% in size
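HeLa cells stably expressing A3F-eYFP plus Vif, plated and incubated overnight at 37 deg C, then exposed to compounds overnight at 37 deg C. Blocked degradation read as raised yellow fluorescence (Ex 488/Em 500-530).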
IL1B secr inh: inflammasome signaling inhibition, IL-1 beta readout | THP-1 LPS/ATP IL-1B secretion, AlphaLISA, 16 h; hits give low values | activity change, % at 57.5 µM | 360,000 tested, 4.7% active | AID 743279; in the data active = activity change below about -50%; inconclusive = mostly about -30% to -49%; also: % is scaled to controls: 0 for no effect and ±100 for the full control effect
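Secreted IL-1B measured by AlphaLISA bead assay after 16 h compound exposure of THP-1 cells; compounds (final up to 57.5 uM) added 1 h before LPS (250 ng/mL) and ATP (1.25 mM) stimulation; lower signal means less secretion.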
The depositor's hits bear a star; ? = inconclusive; · = no result shown. Unless noted, calls follow the shape of the dose curve; as a rule, active = well fitted curve in the direction sought with a large enough effect; inconclusive = small, poorly fitted or top-dose-only effect, or another doubt; inactive = no such curve, though single readings can be large; an effect the other way counts as inactive or inconclusive.

SMILES	MCF10A rerep	Vif-A3G inh	Giardia killer	SW480 rereplic	Vif-A3F inh	IL1B secr inh
CCCCOc1ccc(C(C)NC(=O)c2cccc(Nc3nc4ccccc4n4nnnc34)c2)cc1 (configuration not stated)	·	-2%	·	·	?	·
O=C(c1ccc(S(=O)(=O)c2ccc(F)cc2)c([N+](=O)[O-])c1)N1CCCCCC1	?	?	8	?	3%	-103*
CC1CCN(c2ncnc3c2c(-c2ccccc2)cn3-c2ccc(Br)cc2)CC1	·	7%	·	·	1%	·
COC(=O)c1c(SC)nc2ccccc2c1OCc1cccc(C)c1	·	4%	·	·	-6%	·
Cc1cc(C)cc(-n2nnnc2SCC(=O)Nc2cccc(NC(=O)c3ccco3)c2)c1	?	2%	20	2%	1%	-52*
CN(C)c1ccc(C(=O)NCc2ccc3c(c2)OCO3)cc1	-5%	-4%	-9	-5%	3%	-19
COc1cccc(NC(=O)Nc2nc(-c3ccc(OC)c(OC)c3)cs2)c1	21µM*	?	-12	7%	-13%	-104*
CCCC(=O)Nc1nc2ccc(NC(=O)c3ccc(Br)o3)cc2s1	?	-12%	-2	-1%	-3%	-61*
CCOc1ccc(NC(=O)COC(=O)c2ccccc2OCC(=O)N(C)C)cc1	·	-1%	·	·	·	·
Cc1ccc(NC(=O)CN(C)C(=O)c2ccccc2Cc2ccccc2)cc1	-18%	-1%	1	-70%	3%	-58*
CN(C)C(=O)COc1ccccc1C(=O)OCC(=O)N(CCC#N)c1ccccc1	·	0%	·	·	·	·
CCN(CC)c1ccc(S(=O)(=O)N2CCCCC2)cc1NC(=O)C1CSC2(C)CCC(=O)N12 (configuration not stated)	?	0%	9	-19%	1%	-50*
COc1ccc(S(=O)(=O)N(Cc2nc(-c3ccc(C)cc3)no2)C2CCCCC2)cc1	·	5%	·	·	2%	·
CN(C)CCN(C(=O)c1ccc2ccccc2c1)c1nc2cc3c(cc2s1)OCO3	·	0%	·	·	-18%	-5
C[C@@H]1CN([C@H](C)CO)C(=O)c2cccc(NC(=O)Nc3ccc(C(F)(F)F)cc3)c2O[C@H]1CN(C)S(=O)(=O)c1cccs1	?	-12%	13	?	-1%	-55*
O=C(O)COc1cnc2ccccc2n1	-2%	1%	42	-3%	-4%	23
CCOc1ccc(-n2nc3cc(C)c(NC(=O)c4cc(OCC)c(OCC)c(OCC)c4)cc3n2)cc1	·	-1%	·	·	0%	·
Cn1nnnc1Sc1ncnc2scc(-c3ccc(-c4ccccc4)cc3)c12	8.2µM*	?	6	?	-6%	·
COc1ccc(/C=C/C(=O)c2ccc(C(=O)/C=C/c3ccc(OC)c(OC)c3)cc2)cc1OC	6.5µM*	-19%	-13	8.2µM*	?	-25
CCCOc1ccc(NC(N)=O)cc1OCCC	1%	1%	11	-6%	-3%	12
COc1ccc(C(CC(=O)Nc2ccc(F)c(Cl)c2)N2Cc3ccccc3C2=O)cc1OC (configuration not stated)	·	-7%	·	·	4%	·
O=C(CCc1nnc2n(Cc3ccccc3Cl)c(=O)c3ccccc3n12)Nc1ccccc1	·	4%	·	·	2%	·
Cc1ccc(SCc2nc3ccccc3[nH]2)cc1	-1%	1%	0	?	-1%	-20
CCN(CC)S(=O)(=O)c1ccc2c(c1)N(CC(=O)N1CCN(c3cccc(C)c3)C(C)C1)C(=O)CO2 (configuration not stated)	·	-3%	·	·	-2%	·
NCCOc1ccc(C2CCCCC2)cc1	-8%	1%	11	?	-1%	-186*
SMILES	MCF10A rerep	Vif-A3G inh	Giardia killer	SW480 rereplic	Vif-A3F inh	IL1B secr inh
O=C1c2cccc3c([N+](=O)[O-])ccc(c23)C(=O)N1c1nccs1	7.3µM*	?	28	7.3µM*	?	-107*
CC(C)(C)c1cc(S(=O)(=O)CCc2ccccn2)cc(C(C)(C)C)c1F	-3%	1%	-25	0%	-6%	-88*
CCOc1cc(/C=N/N=C(N)N)ccc1OCc1ccc(Cl)cc1	18µM*	-8%	-3	?	-3%	-108*
CC1(C)Cc2nc3oc4c(=O)n(CC(=O)Nc5cccc(Cl)c5)cnc4c3cc2CO1	12%	-1%	-27	18µM*	?	10
Cc1ccc(C2=NOC(=O)/C2=C\c2ccc(C)o2)cc1	16µM*	-1%	-5	?	3%	-2
O=C(Nc1ccc(Cl)cn1)c1ccc(Oc2ccccc2)cc1	6%	4%	-14	-1%	-3%	-67*
O=C(N/N=C(\c1ccccc1)c1ccccn1)c1cccc([N+](=O)[O-])c1	5%	-2%	0	-4%	0%	24
O=[N+]([O-])c1ccc(CSc2ncnc3ccccc23)cc1	7%	3%	1	-14%	0%	-73*
O=C(CN1CCN(c2ncc(C(F)(F)F)cc2Cl)CC1)NCCNc1ncc(C(F)(F)F)cc1Cl	18µM*	1%	-11	?	-1%	?
COC(=O)/C(C#N)=C/c1c(N2CCN(c3cccc(Cl)c3)CC2)nc2c(C)cccn2c1=O	9%	-5%	-12	-34%	-11%	50
S=C1SCN(Cc2cccs2)CN1Cc1cccs1	·	?	·	·	?	0
CCCc1nn2c(=O)cc(COC(=O)c3ccc(NC(=O)COc4ccccc4F)cc3)nc2s1	·	3%	·	·	0%	·
CCOC(=O)C1(CC2CCCCO2)CCN(Cc2cc3ccccc3[nH]2)CC1 (configuration not stated)	?	-10%	-10	?	3%	-91*
O=C(NCc1ccccc1F)C1CCCN1S(=O)(=O)c1ccc(Cl)cc1 (configuration not stated)	-1%	1%	0	-10%	-3%	23
CC(C)CCNC(=O)Cn1c(SCc2cccc(F)c2)nc2ccncc21	·	-3%	-14	·	·	·
COc1ccc(NC(=O)C2CCCN(CCCc3ccccc3)C2)cc1OCC(C)C (configuration not stated)	4%	-12%	-10	2%	-7%	-85*
Cc1ccc(S[C@@H](CCN2CC[C@H](C)CCC2=O)c2ccccc2)cc1	?	2%	5	-6%	-19%	?
O=C(Nc1ccc2nc(SCC(=O)N3CCCC3)sc2c1)c1cccc(Br)c1	·	1%	·	·	4%	·
COc1ccc(CCC(=O)Nc2ccc(-c3noc(-c4ccc(OC)c(OC)c4)n3)cc2)cc1	?	0%	20	-9%	-13%	17
COC(=O)c1ccccc1NC(=O)CC(NCc1ccccc1)C(=O)O (configuration not stated)	0%	0%	-9	21µM*	-3%	-6
CCOC(=O)CSC1=NC(=O)/C(=C/c2ccc(OC)cc2)S1	5.8µM*	?	8	?	?	-86*
Clc1ccc(CN2CCC(CNc3ncnc4onc(-c5ccc(Cl)cc5)c34)CC2)cc1	·	-2%	·	·	-6%	·
